D1 antagonist: Antagonist of Human D 1 Dopamine Receptor: qHTS. HEK293 TREx D1 cells, calcium flux, dopamine EC80; stronger effect = lower value. D(1A) dopamine receptor (Homo sapiens), P21728. activity change, negative = inhibition, % at 10 µM. 360,000 compounds, 3.2% hits; in the data active = activity change below about -30%; also: % is scaled to controls: 0 for no effect and ±100 for the full control effect
Target sequence (P21728 whole entry, looked up): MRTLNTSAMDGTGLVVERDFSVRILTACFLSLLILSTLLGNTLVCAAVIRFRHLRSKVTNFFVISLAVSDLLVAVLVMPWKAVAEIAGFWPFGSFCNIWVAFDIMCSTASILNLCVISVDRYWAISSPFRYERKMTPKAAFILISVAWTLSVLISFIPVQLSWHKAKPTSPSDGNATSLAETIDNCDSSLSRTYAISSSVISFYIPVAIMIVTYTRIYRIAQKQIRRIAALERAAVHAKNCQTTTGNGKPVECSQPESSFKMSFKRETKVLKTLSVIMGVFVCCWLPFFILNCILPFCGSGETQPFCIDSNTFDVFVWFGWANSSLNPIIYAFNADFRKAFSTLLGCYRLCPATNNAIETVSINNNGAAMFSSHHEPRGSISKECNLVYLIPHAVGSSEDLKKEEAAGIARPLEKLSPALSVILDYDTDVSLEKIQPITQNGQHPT
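Tetracycline-induced HEK293 T-REx cells with force-coupled D1 receptor were loaded with a no-wash calcium dye. Compound was added after a 10 s baseline and read kinetically for 180 s; EC80 dopamine was then added and calcium flux followed another 180 s.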
D1 agonist: Allosteric Agonists of the Human D1 Dopamine Receptor: qHTS; D(1A) dopamine receptor (Homo sapiens), P21728; HEK293 T-REx D1 cells, calcium flux, agonist mode; activation, % at 2 µM; 360,000 compounds, 1% hits; in the data active = activation above about 30%; also: 0% is about no effect
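Agonism was scored from calcium flux recorded over 180 s (1 read/s) after pintool compound addition, following a 10-cycle baseline. Cells were inducible force-coupled HEK293 TREx D1, plated overnight at 30 C and loaded with no-wash calcium dye.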
D1 potentiator: Potentiators of Human D1 Dopamine Receptor: qHTS. HEK293 TREx D1 cells, calcium flux, dopamine EC20 potentiation. potentiation, % at 10 µM. 360,000 compounds, 0.036% hits. AID 504651, 2011; in the data active = potentiation above about 30%; also: 0% is about no effect
TRPV1 potentiator: HTS Assay for Compounds that Act as Potentiators of the Vanilloid Receptor 1 | TRPV1-expressing cells, Fluo-8 calcium influx, capsaicin EC20 potentiation | Transient receptor potential cation channel subfamily V member 1 (Homo sapiens), Q8NER1 | potentiation, % at 8.33 µM | 320,000 compounds, 0.02% hits; in the data active = potentiation above about 80%; inconclusive = between about 30% and that limit; also: 0% is about no effect
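Fluo-8 calcium influx in TRPV1-expressing cells, kinetic read (ex 480/em 520 nm). Compound added and read 3 min for agonist activity, followed by capsaicin at EC20 final and 2 min further read for enhancement.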
TRPV1 ag: HTS Assay for Compounds that Act as Agonists of the Vanilloid Receptor 1; Transient receptor potential cation channel subfamily V member 1 (Homo sapiens), Q8NER1; TRPV1-expressing cells, Fluo-8 calcium influx, agonist mode; activation, % at 8.33 µM; 320,000 compounds, 0.19% hits; AID 540275, 2011; in the data active = activation above about 80%; inconclusive = between about 30% and that limit; also: 0% is about no effect
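Fluo-8 calcium influx in TRPV1-expressing cells, kinetic read (ex 480/em 520 nm). Compound added and read 3 min for agonist activity, followed by capsaicin at EC20 final and 2 min further read for enhancement.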
* marks the source's active call; other numbers are inactive results; ? = inconclusive; . = no result given; ! = not confirmed by another sample. Rows were chosen to be rich in hits. Some 4.2% of all compounds tested hit in one or more screens of this group.

SMILES	D1 antagonist	D1 agonist	D1 potentiator	TRPV1 potentiator	TRPV1 ag
O=C(Nc1ccccc1N1CCOCC1)c1ccccc1NS(=O)(=O)c1ccc(F)cc1	-87*	2	-8	6	15
CC1CCc2c(sc(NC(=O)c3ccccc3)c2C(=O)Nc2ccccc2)C1 (stereo unspecified)	4	-1	-1	.	.
CCOc1ccc(CCNC(=O)CN2CCN(Cc3ccc(Cl)cc3)C2=O)cc1OCC	-6	3	-3	.	.
CC(=O)c1cc(C#N)c(N2CCCC2)nc1C	-36*	7	3	-4	7
Cc1ccc(-c2cc(C(=O)NCc3cnn(C)c3)c3cc(Br)ccc3n2)cc1	-11	4	-6	-11	?
Cc1ccccc1CN1CCc2nc(N3CCN(c4ncccn4)CC3)ncc2C1	8	6	6	.	.
Cc1cc(-c2ccccc2)c2c3c(c(-c4ccccc4)n2n1)c(=O)n(C)c(=O)n3C	-68*	1	-1	-4	2
O=C(O)c1cccc(-c2ccc(/C=N/Nc3ccc([N+](=O)[O-])cc3)o2)c1	4	103*	3	-17	?
Cc1nnsc1C(=O)N/N=C/c1ccc2ccccc2c1O	6	138*	5	-16	?
COCCCNC(=O)c1cc2cc(S(=O)(=O)N3CCCCC3)ccc2n1C	-4	1	1	.	.
CC(C)Sc1nc2c(c(=O)n1C)SC(C)C2 (stereo unspecified)	-32*	2	-10	-2	2
Cc1oc(C)c2c(=O)ccc3c(c12)OC(N)=C(C#N)C3c1ccc(F)cc1 (stereo unspecified)	25	37*	-8	6	-2
Cn1nnnc1Sc1ncnc2scc(-c3cc4ccccc4o3)c12	-44*!	3	-6	28	2
O=C(/C=C/c1cn(CC(O)CN2CCOCC2)c2ccccc12)c1cccs1 (stereo unspecified)	-81*	27	-5	1	13
Cc1cc(C)c(NC(=O)Cn2c([N+](=O)[O-])cnc2C)c(C)c1	-46*	3	-7	17	-3
COc1ccccc1C(=O)NC1(C(F)(F)F)C(=O)NC(C)=C1C#N (stereo unspecified)	5	0	-5	.	.
CC(C)NC(=O)c1sc2nc3c(c(-c4cccs4)c2c1N)CN(C)CC3	-23	2	-3	-10	3
CCC(CO)[n+]1c(C)cc(/C=C2\Sc3ccccc3N2Cc2ccccc2)cc1C (stereo unspecified)	-76*	29	-8	15	17
OC(COc1ccc(Br)cc1)CN1CCC(Cc2ccccc2)CC1 (stereo unspecified)	-43*	18	-11	28	-1
Cc1ccc(C(=O)c2cn(Cc3ccccc3C)c3nc(C)ccc3c2=O)cc1	8	7	0	.	.
CC(OC(=O)CCCN=C1NS(=O)(=O)c2ccccc21)C(=O)Nc1ccccc1F (stereo unspecified)	-39*	3	-12	-6	1
COc1c(-c2ccc(O)cc2)oc2cc(O)cc(O)c2c1=O	-3	0	-7	-16	-4
CCc1ccc(-n2c(=O)c3cccnc3n2CC(=O)N(CC)c2cccc(C)c2)cc1	7	14	1	.	.
COc1ccc(C(F)(F)F)cc1NC(=O)c1nc2nc(C)cc(C(F)F)n2n1	-1	6	1	1	5
CC(C)(C)c1ccc(C(=O)NC(=S)Nn2cnnc2)cc1	-32*	2	-4	-12	4
SMILES	D1 antagonist	D1 agonist	D1 potentiator	TRPV1 potentiator	TRPV1 ag
CCOc1ccc(Nc2c(S(=O)(=O)c3ccc(Cl)cc3)cnc3ccc(OC)cc23)cc1	10	2	-8	.	.
COC(=O)c1cc(NC(=S)NCc2ccc(Cl)cc2)cc(C(=O)OC)c1	-17	29	-4	-15	?
O=C(Nc1ccc([N+](=O)[O-])cc1)Nc1ccc(OC(F)F)c(Cl)c1	-49*	25	-17	-15	3
COc1ccc(S(=O)(=O)Nc2ccc(CC#N)cc2)cc1	-33*	6	-2	2	1
Cc1cccc(C)c1N1C(=O)CC(N(O)c2ccccc2)C1=O (stereo unspecified)	-31*	6	-8	-25	-1
CCCC(C)C(=O)Nc1ccc(Cl)cn1 (stereo unspecified)	-34*	0	-2	0	3
CCn1cnc2c(Nc3ccc(CC(=O)N=C(N)N)cc3)nc(C#N)nc21	7	0	5	.	.
CCc1ccc(NC(=O)CCNS(=O)(=O)c2ccc3c(c2)CCCC(=O)N3)cc1	1	1	-6	.	.
CC(C)[C@H](NC(=O)c1ccc(Cl)c([N+](=O)[O-])c1)C(=O)NCc1ccc(F)cc1	-17	4	-10	-10	13
Cc1cc(C)n(-c2nc(C)c(C)c(=O)n2CC(=O)Nc2ccc([N+](=O)[O-])cc2)n1	.	-5	4	.	.
CCN(CC)CCNC(=O)c1cc2cc3ccc(OC)cc3nc2o1	-35*	1	9	4	2
O=C(NCc1nnc(-c2cc3ccccc3[nH]2)o1)c1ccccc1	-11	3	-4	.	.
COc1ccccc1N1CCN(S(=O)(=O)c2ccccc2F)CC1	-32*	16	9	-19	18
Cc1cc(C)nc(NCCC(=O)O)n1	-58*	9	-8	4	-4
CCc1ccccc1NC(=O)CSc1ncc2c(n1)-c1cc(Cl)ccc1N(Cc1ccccc1)S2(=O)=O	-50*	1	1	.	.
O=C(NC1=NCCS1)c1sc2cc(Cl)cc(Cl)c2c1Cl	-34*	1	-1	2	-1
Cc1ccc(S(=O)(=O)Nc2cc(Cl)ccc2-n2cncn2)cc1	-38*	1	2	?	0
O=C1CCCc2c1cc(C(=O)O)c(=O)n2-c1ccccc1	5	0	5	-1	-2
COc1ccc(C)cc1NC(=O)Nc1ccc2c(c1)CCC2	-44*	0	-4	-20	1
COCCCN(Cc1ccco1)C(=O)c1cc2c(s1)-c1ccccc1OC2	-6	2	-5	.	.
O=C(CN1C(=O)c2ccccc2S1(=O)=O)NC1CC2CCC1C2 (stereo unspecified)	-73*	0	.	0	0
O=C(NC1=NCCS1)c1sc2ccccc2c1Cl	9	0	-5	-2	4
Cc1cccc(CCN2C(Nc3ccccc3)=NC[C@@H]2CC(C)C)c1	-19	215*	11	-55	20

From PubChem
